Laboratory results from PubChem BioAssay (NCATS).
Inconclusive results are not listed. Entries that show only a call come without a potency. Active and inactive are the calls of the source. Calls come from the whole dose curve; as a rule, active = well fitted cell-killing curve with a large enough effect; inconclusive = small, poorly fitted or top-dose-only effect, or effect the other way; inactive = no such curve, though single readings can be large or run the other way.

assay: Viability qHTS for spleen associated tyrosine kinase inhibitor (SYKi) drug resistant MV4-11 cells (AID 1963824); details: SYKi-resistant MV4-11 viability, CellTiter-Glo, 72 h; series mostly up to 45 µM; note: nearly all actives have a fitted effect of over 35% in size
Outline: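 SYK inhibitor-resistant MV4-11 AML cells, 500 per well, added to predispensed compounds and incubated 72 hr at 37 C, 5% CO2. Viability measured by CellTiter-Glo luminescence after 10 min at room temperature.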
Potency is the fitted concentration of half-maximal effect.

Question: Which Potency does the source give for `O=C1C[C@@H]2OCC=C3CN4CC[C@]56c7ccccc7N1[C@H]5[C@H]2[C@H]3C[C@H]46` here?
Answer: Its Potency is “inactive”.

Question: For `O=C1CN=C(c2ccccc2Cl)c2cc(Br)ccc2N1`, which Potency is on record?
Answer: The Potency was “inactive”.

Question: Which Potency does the source give for `N#CC(O[C@@H]1O[C@H](CO)[C@@H](O)[C@H](O)[C@H]1O)c1ccccc1` (stereo partly drawn) here?
Answer: The Potency was “inactive”.

Question: With `CC(=O)OC12C(O)C(C)C3(O)C4C=C(C)C(=O)C4CC(CO)=CC3C1C2(C)C` (stereo not drawn) as the compound, how does the Potency read?
Answer: The Potency was “inactive”.

Question: Which Potency does the source give for `CC1=CC2/C=C(\C)CCC(O)C(O)/C=C/C(=O)OC23C(=O)NC(CC(C)C)C3C1C` (stereo not drawn) here?
Answer: Its Potency is 7.96 µM (active).

Question: With `CCC1C2CC3C4N(C)c5ccccc5C45CC(C2C5O)N3C1O` (stereo not drawn) as the compound, how does the Potency read?
Answer: Its Potency is “inactive”.

Question: Which Potency does the source give for `C=C1C[C@]2(O)[C@@]3(C)CCC(=O)C(C)(C)C3=C(O)C(=O)[C@@]2(C)[C@@H]2C(=O)O[C@@](C)(C(=O)OC)C(=O)[C@@]12C` here?
Answer: The Potency was “inactive”.

Question: With `NC(=O)c1ncn2c1CN=C(c1ccccc1Br)c1cc(F)ccc1-2` as the compound, how does the Potency read?
Answer: Its Potency is “inactive”.
